In the supplement of paper PMC9492666:
Counter-ions that a name gives are not always drawn.

Columns and labels:
HCC1937 = test: relative cell viability, compound alone, vs DMSO (fraction of DMSO control); higher = less growth inhibition; settings: 72 h
MDA-MB-231 = test: as above; settings: 72 h
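Note: viability read out with the CCK-8 kit in 96-well plates, screening a set of 303 compounds acting on lipid metabolism targets.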

| Structure (SMILES) | relative cell viability (HCC1937) | relative cell viability (MDA-MB-231) |
| --- | --- | --- |
| CC[C@H](C)C(=O)O[C@H]1CCC=C2C=C[C@H](C)[C@H](CC[C@@H]3C[C@@H](O)CC(=O)O3)[C@H]21 [Mevastatin] | 0.819 | 0.548 |
| O=C(NCCS(=O)(=O)c1ccc(C(F)(F)F)cn1)c1ccc(Cl)cc1 | 0.749 | 0.901 |
| CN(C(=O)n1cnc(-c2ccc[n+]([O-])c2)c1)C1CCCCC1 | 0.65 | 0.934 |
| O=C(NNc1ccccc1)c1ccncc1 [PluriSln 1] | 0.925 | 0.814 |
| COc1ccc(Nc2ccn(-c3ccccc3)n2)cc1 | 0.868 | 1 |
| Cc1cc(SCc2sc(-c3ccc(C(F)(F)F)cc3)nc2C)ccc1OCC(=O)O | 0.916 | 0.857 |
| NC(=O)c1cccc(-c2cccc(OC(=O)NC3CCCCC3)c2)c1 | 0.822 | 1.02 |
| C=C1C[C@]2(O)O[C@@]3(CC2=C(C)C)[C@@H](C)CC[C@@H]13 [Isocurcumenol] | 0.933 | 0.92 |
| NC(N)=NN=Cc1cccc(Cl)c1Cl [Raphin1] | 0.818 | 0.72 |
| O=C(O)CN(CC(=O)O)c1ccccc1OCCOc1ccccc1N(CC(=O)O)CC(=O)O | 0.633 | 0.899 |
| CCN(CC)Cc1ccc(C(=O)N(CCc2ccccc2OC)[C@@H]2CCNC2)cc1 | 1.45 | 0.979 |
| CC1CC(OC(=O)C(O)c2ccccc2)CC(C)(C)C1 (stereo unspecified) [Cyclandelate] | 1.21 | 0.825 |
| CN(CCOc1ccc(CC2SC(=O)NC2=O)cc1)c1ccccn1 (stereo unspecified) [Rosiglitazone maleate] | 0.841 | 0.86 |
| CCN(CC)CCN(Cc1ccc(-c2ccc(C(F)(F)F)cc2)cc1)C(=O)Cn1c(SCc2ccc(F)cc2)nc(=O)c2c1CCC2 [Darapladib] | 0.0924 | 0.22 |
| OC[C@H]1O[C@@H](Oc2cc(O)cc(/C=C/c3ccc(O)cc3)c2)[C@H](O)[C@@H](O)[C@@H]1O [Polydatin] | 1.07 | 0.871 |
| C=C(C)[C@@H]1CC[C@]2(C)CC[C@]3(C)[C@H](CC[C@@H]4[C@@]5(C)CCC(=O)C(C)(C)[C@@H]5CC[C@]43C)[C@@H]12 | 1.04 | 1.08 |
| COc1ccc(CN2CCC(c3ccc4nc(C(=O)N5CCN(Cc6ccc(C(F)(F)F)cc6)CC5)[nH]c4c3)CC2)cn1 | 0.849 | 0.795 |
| COc1cc(N2CCN(C)CC2)ccc1Nc1ncc2c(n1)N(C1CCC1)C(=O)N(c1c(C)cccc1C)C2 | 0.817 | 0.767 |
| O=C(O)c1cccnc1Nc1cccc(C(F)(F)F)c1 [Niflumic acid] | 1.09 | 0.89 |
| COc1c(/C=C/C(=O)c2ccc(O)cc2)ccc(O)c1CC=C(C)C | 1.06 | 0.885 |
| CCOP(=O)(OCC)C(=Cc1cc(C(C)(C)C)c(O)c(C(C)(C)C)c1)P(=O)(OCC)OCC | 0.631 | 0.779 |
| CCCCCCCCCCC#CC#CCCCCCCCCC(=O)O [10,12-Tricosadiynoic acid] | 0.712 | 0.911 |
| c1cc(-c2cnn3cc(-c4ccc(OCCN5CCCCC5)cc4)cnc23)ccn1 [Dorsomorphin] | 0.216 | 0.383 |

| Structure (SMILES) | relative cell viability (HCC1937) | relative cell viability (MDA-MB-231) |
| --- | --- | --- |
| O=C(ON1C(=O)CCC1=O)N1CCN(C(c2ccc(Cl)cc2)c2ccc(Cl)cc2)CC1 [Cravatt Reagent] | 1.26 | 0.975 |
| O=C(O)C(=O)Nc1sc2c(c1C(=O)O)CCNC2 | 1.01 | 0.872 |
| O=S(=O)(c1ccccc1)N(CC(F)(F)F)c1ccc(C(O)(C(F)(F)F)C(F)(F)F)cc1 | 0.957 | 1.23 |
| O=C(Nc1ccc(C(O)(C(F)(F)F)C(F)(F)F)cc1)c1ccccc1Cl | 1.05 | 1.01 |
| Nn1nnc2ccccc21 [1-Aminobenzotriazole] | 1.07 | 0.937 |
| O=C(NC1CCN(CCCCC2(C(=O)NCC(F)(F)F)c3ccccc3-c3ccccc32)CC1)c1ccccc1-c1ccc(C(F)(F)F)cc1 [Lomitapide] | 0.293 | 0.695 |
| C=CCc1ccc(O)c(-c2cc(CC=C)ccc2O)c1 [Magnolol] | 1 | 0.968 |
| Cc1nc(Nc2cnn(C3CCNCC3)c2)nc2c1N(C)C(=O)c1cc3ccccc3cc1N2C | 0.354 | 0.49 |
| CC1(C)CC[C@]2(C(=O)O[C@@H]3O[C@H](CO)[C@@H](O)[C@H](O)[C@H]3O)CC[C@]3(C)C(=CC[C@@H]4[C@@]5(C)CC[C@H](O[C@@H]6O[C@H](C(=O)O)[C@@H](O)[C@H](O)[C@H]6O[C@@H]6O[C@H](CO)[C@@H](O)[C@H](O)[C@H]6O)C(C)(C)[C@@H]5CC[C@]43C)[C@@H]2C1 [Ginsenoside Ro] | 1.02 | 0.9 |
| CN(C)C(=N)NC(=N)N [Metformin] | 0.646 | 0.93 |
| O=C(O)Cn1nnc(-c2cc(N3CCC(Oc4cc(F)ccc4Br)CC3)no2)n1 | 0.842 | 0.882 |
| COc1ccc(-n2c(SCCCN3C(=O)c4cccc5cccc(c45)C3=O)nnc2-c2ccncc2)cc1 | 0.661 | 0.877 |
| Cc1nc2ccc(NCc3cccc(C(F)(F)F)c3)cc2n(CCNC(=O)CO)c1=O | 0.667 | 0.835 |
| CCCC[S+]([O-])c1sc2nc(-c3cccs3)cc(-c3ccccc3)c2c1N (stereo unspecified) | 0.85 | 0.806 |
| O=C(CC(C(=O)O)c1c[nH]c2ccccc12)c1ccc(F)cc1F (stereo unspecified) [Mitochonic acid 5] | 1.26 | 1.19 |
| Cc1c(C(=O)NN2CCCCC2)nn(-c2ccc(Cl)cc2Cl)c1-c1ccc(Cl)cc1 [Rimonabant] | 0.936 | 0.817 |
| NC(=O)c1cnccn1 [Pyrazinamide] | 0.654 | 0.841 |
| C[C@@H](Nc1nc(N[C@H](C)C(F)(F)F)nc(-c2cccc(Cl)n2)n1)C(F)(F)F [Vorasidenib] | 0.708 | 0.914 |
| CCOc1cc(CC(=O)N[C@@H](CC(C)C)c2ccccc2N2CCCCC2)ccc1C(=O)O [Repaglinide] | 1.02 | 0.938 |
| CC(=O)c1c(C)cc2cccc(O)c2c1O [Nepodin] | 0.75 | 0.797 |
| O=c1oc2ccccc2cc1O [3-Hydroxycoumarin] | 1.02 | 1.05 |
| NC(=O)c1ncn([C@@H]2O[C@H](CO)[C@@H](O)[C@H]2O)c1N [AICAR (Acadesine)] | 0.804 | 0.892 |
| COC(=O)/C=C/c1cccc(N(Cc2ccc(-c3ccc(N(C)C)cc3)cc2)C(=O)C2CCCCC2)c1 [Fexaramine] | 0.805 | 0.924 |

| Structure (SMILES) | relative cell viability (HCC1937) | relative cell viability (MDA-MB-231) |
| --- | --- | --- |
| CC(C)(C)NC(=O)[C@H]1CC[C@H]2[C@@H]3CC[C@H]4NC(=O)C=C[C@]4(C)[C@H]3CC[C@]12C [Finasteride] | 1.17 | 0.934 |
| Nc1ccc(O)c(C(=O)O)c1 [Mesalamine] | 1.17 | 0.914 |
| Fc1ccc(-c2c3cccc(C(F)(F)F)c3nn2Cc2ccc(F)cc2Cl)cc1 | 1.11 | 0.816 |
| O=C(CN1CCN(C(=O)c2ccco2)CC1)Nc1cc(C(F)(F)F)ccc1Cl | 0.767 | 0.892 |
| CC(C)CCC[C@@H](C)[C@H]1CC[C@H]2[C@@H]3CCC4=CC(=NO)CC[C@]4(C)[C@H]3CC[C@]12C [Olesoxime] | 0.978 | 0.789 |
| CC1(C)C[C@H]2C3=CC[C@@H]4[C@@]5(C)CC[C@H](O)[C@@](C)(CO)[C@@H]5CC[C@@]4(C)[C@]3(C)C[C@H](O)[C@@]2(CO)[C@@H](O)[C@@H]1O [Gymnemagenin] | 1.13 | 1.04 |
| COc1ccc(-c2cc(=O)c3c(O)c(OC)c(O)cc3o2)cc1OC [Eupatilin] | 0.622 | 0.739 |
| COc1ccc(-c2c[nH]c3nccc(-c4ccsc4)c23)c(OC)c1 | 0.993 | 0.935 |
| CCC(CC)CC1(C(=O)Nc2ccccc2SC(=O)C(C)C)CCCCC1 [Dalcetrapib] | 1.35 | 1.06 |
| CC1=C(/C=C/C(C)=C/C=C/C(C)=C/C=C/C=C(C)/C=C/C=C(C)/C=C/C2=C(C)C(=O)[C@@H](O)CC2(C)C)C(C)(C)C[C@H](O)C1=O [Astaxanthin] | 1.01 | 1.13 |
| O=c1c(O[C@@H]2O[C@H](CO)[C@@H](O)[C@H](O)[C@H]2O)c(-c2ccc(O)cc2)oc2cc(O)cc(O)c12 [Astragalin] | 0.937 | 0.984 |
| Cn1c2cc([S+](C)[O-])sc2c2cnn(Cc3cccc(N)c3)c(=O)c21 (stereo unspecified) | 0.688 | 0.96 |
| C[C@H](CCOc1cccc(CC(=O)O)c1)N(Cc1cccc(C(F)(F)F)c1Cl)CC(c1ccccc1)c1ccccc1 [RGX-104 free Acid] | 0.613 | 0.863 |
| CC1(C)CC[C@]2(C(=O)O[C@@H]3O[C@H](CO)[C@@H](O)[C@H](O)[C@H]3O)CC[C@]3(C)C(=CC[C@@H]4[C@@]5(C)CC[C@H](O[C@@H]6O[C@H](C(=O)O)[C@@H](O)[C@H](O)[C@H]6O)C(C)(C)[C@@H]5CC[C@]43C)[C@@H]2C1 [Chikusetsusaponin IVa] | 1.02 | 0.966 |
| COP(=O)(OC)OC(c1ccc(Cl)cc1)P(=O)(OC)OC (stereo unspecified) [Mifobate] | 1.18 | 1.2 |
| Cc1cc([N+](=O)[O-])ccc1NS(=O)(=O)c1cc(Cl)ccc1Cl | 0.579 | 0.795 |
| CCc1ccc(CCOc2ccc(CC3SC(=O)NC3=O)cc2)nc1 (stereo unspecified) [Pioglitazone] | 1.17 | 0.843 |
| COc1ccc(N(C(=O)Nc2c(C)cccc2C)c2cc(Nc3ccc(N4CCN(C)CC4)cc3)ncn2)c(OC)c1 | 0.915 | 1.11 |
| CCC1C(O)C2C3CCC(C(C)CCO)C3(C)CCC2C2(C)CCC(O)CC12 (stereo unspecified) | 0.848 | 0.916 |
| COc1ccc(C2(CNC(=O)c3ccc(NC(=O)c4ccco4)cc3)CCOCC2)cc1 | 0.84 | 0.873 |
| CC(C)OC(=O)C(C(=O)OC(C)C)=C1SC=CS1 [Malotilate] | 0.686 | 0.828 |
| CC(C)CCC[C@@H](C)[C@H]1CC[C@H]2[C@@H]3CC=C4C[C@@H](O)CC[C@]4(C)[C@H]3CC[C@]12C [Cholesterol] | 0.91 | 1.01 |
